From PubChem BioAssay AID771 (SRMLSC, 2007)
The campaign covered roughly 3,300 compounds. About 55 (2%) were called active.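 Rule for the calls: active = growth inhibition above 90%, meaning viable cell count by imaging cut by more than 90% versus vehicle controls; inactive = growth inhibition below 90%.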 The full list was thinned out, with actives kept by preference.

Assay: HT29 colon tumor cell growth inhibition, primary screen, imaging, high content imaging, 48 h, CellTiter-Glo (AID 771);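 for condensed nuclei: condensed means Hoechst nuclear area under control median minus 1.5 SD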
Details: HCS imaging cell count, at 10 µM, stronger effect = higher value; for condensed nuclei: measured here: percent cells with condensed nuclei
[1] = measured here: ATP CellTiter-Glo viability inhibition

Row | Compound | growth inhibition | growth inhibition [1] | condensed nuclei
1 | Cc1cc(CC(=O)O)c(C)cc1CC(=O)O | -42% (inactive) | -0.43% | 2.43%
2 | Clc1ccc(-n2ncc3c(NCc4cccs4)ncnc32)cc1 | -9.4% (inactive) | -1.37% | 3.73%
3 | Cc1ccc2[nH]c3c(N4CCCCCC4)ncnc3c2c1 | 96.6% (active) | 93% | 38.1%
4 | COC(=O)c1[nH]c2cc(OC)ccc2c1NC(=O)CCN1CCCC(C)(C)C1 | 5.81% (inactive) | 8.79% | 1.83%
5 | COC(=O)c1[nH]c(C)c(/C(O)=C2\C(=O)C(=O)N(CCN3CCOCC3)C2c2ccccc2OC)c1C (centres undefined) | 15.6% (inactive) | 7.04% | 1.6%
6 | CCOC(=O)NC(Nc1sc2c(c1C(=O)OC)CCN(C)C2)(C(F)(F)F)C(F)(F)F | -25.9% (inactive) | 15.4% | 2.15%
7 | CCOC(=O)c1[nH]c2cc(OC)c(OC)cc2c1NC(=O)C(C)N1CCN(Cc2ccccc2)CC1 (centres undefined) | 3.83% (inactive) | -7.15% | 3.08%
8 | Cn1cccc1/C=N/n1cnnc1 | 13.3% (inactive) | 0.83% | 11%
9 | CCN(CC)CCNC(=O)c1ccccc1N | 25.6% (inactive) | 4.22% | 0.38%
10 | COc1ccc2[nH]c3c(N4CCN(Cc5ccc6c(c5)OCO6)CC4)ncnc3c2c1 | 40.6% (inactive) | 20.9% | 3.53%
11 | CNCCCN1c2ccccc2CCc2ccccc21 | 95.8% (active) |  | 13.8%
12 | COCc1cc(=O)[nH]c(Nc2nc3ccc(C)cc3o2)n1 | 93% (active) | 69.7% | 0%
13 | COc1ccc(C(=O)CSC2=C(C#N)C3(CCCCC3)C(C#N)=C(N)N2)cc1 | 27% (inactive) | 4.09% | 7.53%
14 | CN(C)S(=O)(=O)Nc1ccc(NS(=O)(=O)N(C)C)c(S(=O)(=O)c2ccccc2)c1 | 17.4% (inactive) | -14.5% | 2.1%
15 | CN1CCN(CCC(=O)N2c3ccccc3Sc3ccc(Cl)cc32)CC1 | 55.5% (inactive) | -11.6% | 2.4%
16 | CC(=O)c1ccc(O)c(CO)c1 | -13.1% (inactive) | -11.8% | 2.86%
17 | CCCOc1ccc(/C(O)=C2/C(=O)C(=O)N(CCCN3CCOCC3)C2c2ccncc2)cc1 (centres undefined) | -41.6% (inactive) | -15.8% | 2.83%
18 | COC(=O)C1CCN(c2nc3ccccc3nc2C(C#N)C(=O)NCCc2ccccc2)CC1 (centres undefined) | 30% (inactive) | 5.48% | 3.61%
19 | COc1ccccc1-n1c(=O)c2c3c(sc2n2c(SC(C)C)nnc12)CCC3 | -4.74% (inactive) | -1.5% | 3.08%
20 | COCCOC(=O)C1=C(C)NC(SCC(=O)NC(C)(C)C)=C(C#N)C1c1ccco1 (centres undefined) | 34.7% (inactive) | -24.4% | 3.96%
21 | CCn1cc(C(=O)NCCCN(C)C)c(=O)c2cc(F)c(N3CCN(C)CC3)cc21 | 23.8% (inactive) | -23.1% | 4.97%
22 | CN1CCN(CCCN2c3ccccc3Sc3ccc(C(F)(F)F)cc32)CC1 | 99.7% (active) |  | 45.5%
